Rows were chosen to be rich in hits. Some 1.4% of all compounds tested hit in one or more screens of this group.
LmPK inh: inhibitors of Leishmania mexicana pyruvate kinase; purified LmPK, Kinase-Glo ATP luminescence, 1 h; Potency, µM (top dose mostly 57.5 µM), inactives show at the top dose activity change, negative = inhibition, most hits filed as inhibitors; hit rate 0.37% among 290,000; AID 1721
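Purified LmPK (0.1 nM) converted ADP (0.1 mM) to ATP with PEP (0.5 mM) in imidazole buffer pH 7.2 with KCl and MgCl2, 1 h at room temperature. ATP was read by Kinase-Glo luminescence; data normalized to uninhibited and no-enzyme controls.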
FBPA Giardia inh: inhibitors of Giardia lamblia fructose-1,6-bisphosphate aldolase. purified Giardia FBPA. hit rate 0.71% among 290,000. Potency, µM (doses to about 59.6 µM), without a hit: at the top dose activity, negative = inhibition, usual class: inhibitors. A8B2U2; also: nearly all actives have a fitted effect of over 55% in size
Target sequence (A8B2U2 whole entry, looked up): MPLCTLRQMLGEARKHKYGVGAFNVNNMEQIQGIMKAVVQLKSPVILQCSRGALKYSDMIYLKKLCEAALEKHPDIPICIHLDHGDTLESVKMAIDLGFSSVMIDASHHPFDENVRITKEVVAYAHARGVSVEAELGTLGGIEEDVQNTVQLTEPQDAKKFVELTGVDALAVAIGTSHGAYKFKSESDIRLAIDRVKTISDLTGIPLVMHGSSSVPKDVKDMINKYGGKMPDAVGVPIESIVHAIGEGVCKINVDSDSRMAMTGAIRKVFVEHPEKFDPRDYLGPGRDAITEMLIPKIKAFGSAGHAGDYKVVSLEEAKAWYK
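Giardia FBPA (40 nM reagent) was preincubated 10 min at RT with compound (up to 57.5 uM final), then substrate plus GAPDH/TPI/NAD/arsenate coupling system with diaphorase/resazurin was added; resorufin fluorescence (525/598 nm) was read after 20 min.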
Tb PYK inh: T. brucei pyruvate kinase inhibition | TbPYK enzyme, Kinase-Glo Plus ATP luminescence, 45 min | hit rate 0.12% among 410,000 | Potency, µM (highest dose often 76.8 µM), for the others: top-dose activity, negative = inhibition, hits mostly inhibitors | AID 624173; also: nearly all actives have a fitted effect of over 50% in size
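In this concentration-response screen, enzyme-free wells defined baseline while DMSO plates tracked drift. Each reaction combined TbPYK, substrate, compound and 130 uM ADP for 45 min at room temperature. Kinase-Glo Plus luminescence gave the signal.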
AmpC inh no detg: inhibitors of E. coli AmpC beta-lactamase without detergent; Potency, µM (series often up to 57.1 µM), without a hit: top-dose activity change, negative = inhibition, actives largely listed as inhibitors; AmpC nitrocefin hydrolysis, absorbance 480 nm, 0.0001% Triton; AID 485341; hit rate 0.52% among 330,000;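 also: plate controls were no compound for no effect and no enzyme for full effect; nearly all actives have a fitted effect of over 20% in size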
Target sequence (P00811 whole entry, looked up): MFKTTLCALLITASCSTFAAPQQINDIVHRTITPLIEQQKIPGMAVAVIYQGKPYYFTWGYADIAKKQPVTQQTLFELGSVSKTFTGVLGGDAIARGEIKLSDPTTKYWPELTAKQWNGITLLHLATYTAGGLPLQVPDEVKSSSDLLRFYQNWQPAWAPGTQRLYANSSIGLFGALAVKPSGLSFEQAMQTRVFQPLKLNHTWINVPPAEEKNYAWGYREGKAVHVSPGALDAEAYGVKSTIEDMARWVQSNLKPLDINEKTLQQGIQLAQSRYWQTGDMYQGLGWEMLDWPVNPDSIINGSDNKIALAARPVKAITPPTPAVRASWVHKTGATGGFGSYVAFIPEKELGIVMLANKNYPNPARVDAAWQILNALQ
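AmpC (5.3 nM in the dispensed reagent) in 20 mM phosphate pH 7.0 with 0.01% (detergent screen) or 0.0001% Triton X-100 was preincubated with compounds for 15 min at room temperature. Nitrocefin was then added from an 800 uM solution, and hydrolysis was followed at 480 nm.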
RE007 growth inh: less growth of the S. pombe RE007 Vpr strain; S. pombe RE007 Vpr strain, BacTiter-Glo ATP luminescence, 24 h; Potency, µM (highest dose often 92.2 µM), for the others: at the highest dose activity change, negative = less growth, actives largely listed as inhibitors; hit rate 0.21% among 360,000; AID 651644; active = well fitted falling curve with a large enough effect; inconclusive = small, poorly fitted or top-dose-only effect; inactive = no such curve, though single readings can be large or run the other way; also: nearly all actives have a fitted effect of over 50% in size
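Fission yeast RE007 carrying one integrated HIV-1 vpr copy, seeded at OD 0.01 in PMG+AL medium with 23 nL pinned compound. Grown 24 h at 30 degrees; viability read by BacTiter-Glo luminescence after 5 min.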
AmpC detergent: AmpC beta-lactamase inhibition with detergent present | P00811 | AID 485294 | hit rate 0.041% among 370,000 | Potency, µM (titrated, usually from 114 µM), for the others: top-dose activity change, negative = inhibition, hits mostly inhibitors | AmpC hydrolysis of nitrocefin, absorbance 480 nm, 0.01% Triton;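 also: 0% = no-compound wells and -100% = no-enzyme wells; nearly all actives have a fitted effect of over 25% in size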
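AmpC (5.3 nM in the dispensed reagent) in 20 mM phosphate pH 7.0 with 0.01% (detergent screen) or 0.0001% Triton X-100 was preincubated with compounds for 15 min at room temperature. Nitrocefin was then added from an 800 uM solution, and hydrolysis was followed at 480 nm.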
Numbers without * were called inactive; ? = inconclusive; / = not tested or not shown; [ ] = dose if it differs, or a comment. Unless noted, calls follow the shape of the dose curve; as a rule, active = well fitted curve in the direction sought with a large enough effect; inconclusive = small, poorly fitted or top-dose-only effect, or another doubt; inactive = no such curve, though single readings can be large; an effect the other way counts as inactive or inconclusive. Unless noted, % is scaled to controls: 0 for no effect and ±100 for the full control effect; potency is read from the fitted curve at half-maximal effect.

SMILES | LmPK inh | FBPA Giardia inh | Tb PYK inh | AmpC inh no detg | RE007 growth inh | AmpC detergent
Cc1nc(C)c(-c2ccc(SCC(=O)Nc3ccc(Br)cc3)nn2)s1 | / | / | 1% | / | / | -10%
CNc1ccc(S(=O)(=O)NCC(=O)OCC(=O)Nc2cccc(Cl)c2Cl)cc1[N+](=O)[O-] | -2% | -2% | -4% | 25µM* | -18% | -4%
O=C(/C=C/Nc1ccc(F)cc1F)c1ccco1 | 10µM* | -12% | ? | -23% | -1% | -2%
CCCCN(C)C(=O)c1cc2cc3ccc(OC)cc3nc2s1 | 14µM* | -6% | ? | -2% | ? | ?
CC(C)c1ccc(NCCC(=O)c2cccs2)cc1 | -2% | -5% | 0% | -34% | 32µM* | -15%
CCCCN(CC)CCNC(=O)C1CCN(c2nnc(C)c3c(C)n(-c4ccc(C)cc4)nc23)CC1 | / | / | -5% | / | / | 12%
O=C(O)c1ccccn1 | / | / | 2% | -7% | -2% | ?
C=CCn1c(NCc2ccccc2O)nc2ccccc21 | 2% | 7% | 3% | -36% | -13% | -12%
CCOc1cccc(OCCOCCN2CCCC2)c1 | -11% | -9% | -14% | -8% | -5% | -15%
CC(C)(C)c1csc(N/N=C/c2ccc(O)cc2)n1 | -9% | -22% | -3% | 10µM* | -1% | 0%
Cc1ccc(/C=C/c2nc3ccccc3s2)s1 | 28µM* | -11% | -2% | -18% | ? | -5%
Cc1ccc2c(c1)-c1nc(-c3ccc4c(c3)NC(=O)CO4)cc(-c3ccc(F)cc3)c1CO2 | / | / | 3% | / | / | -4%
CCCOc1ccc(C(=O)CCN2CCCCC2)cc1 | 3% | -4% | 3% | -4% | 18µM* | 5%
CC(C)c1cnc2c(c1SCc1ccc([N+](=O)[O-])cc1)c(=O)n(C)c(=O)n2C | / | / | 10µM* | / | / | 5%
COc1ccccc1CNC(=O)CN1C(=O)COc2ccc(S(=O)(=O)N3CCC(C)CC3)cc21 | / | / | 0% | / | / | -1%
COc1ccc(NC(=O)c2cc(-c3cc(C)cc(C)c3O)n[nH]2)cc1Cl | -12% | -1% | / | 11µM* | 10%[3.69 µM] | -1%
c1ccc(SSc2ccccn2)nc1 | / | / | ? | / | 45µM* | /
CC[C@H](C)C(N)C(=O)O (stereo partly drawn) | / | -2% | / | / | / | /
Cc1ccc(NC(=O)c2cc(N3C(=O)C=CC3=O)ccc2Cl)cc1C | 28% | -11% | ? | -51% | 10µM* | -3%
O=C(N=c1nc2ccccn2s1)c1ccccc1 | 3.5µM* | 21% | ? | -6% | -25% | -8%
Cc1ccc(CNC(=O)c2nc(-c3ccc(Cl)cc3)n3c2CCCCC3)cc1 | / | / | -1% | / | / | -2%
Cc1cccc2c3c(ccc12)C1=C(C(=O)C3=O)[C@@H](C)CO1 | / | 7.1µM* | / | / | / | /
COc1ccc(CNc2ccncc2)c(OC)c1OC | / | / | 1% | / | -19% | /
COc1ccc(/C=C\c2onc(C)c2S(=O)(=O)N2CCC(C(=O)Nc3cccc(OC)c3)CC2)cc1 | / | / | 5% | / | / | 4%
COCCN=c1scc(-c2ccco2)n1/N=C/c1ccc(O)c(O)c1O | -1% | 18µM* | ? | ? | -25% | -5%
SMILES | LmPK inh | FBPA Giardia inh | Tb PYK inh | AmpC inh no detg | RE007 growth inh | AmpC detergent
O=C(CNC(=O)c1ccc(F)cc1)N/N=C/c1cc(Br)ccc1OCc1ccccc1 | 1% | -10% | -3% | ? | 4% | -2%
CCOc1ccc2nc(N3CCCC(C(=O)Nc4cc(Cl)c(OC)cc4OC)C3)sc2c1 (stereo not drawn) | / | / | 2% | / | / | -3%
O=C(OCCCOc1ccc(F)cc1)c1ccc(O)cc1O | -10% | / | -1% | 3.2µM* | 10% | -6%
Cc1cccc(NC(=O)Cn2nc(-c3ccccc3)c3cnc4ccccc4c32)c1 | / | / | 1% | / | / | ?
COc1ccc(C(=O)Nc2cccc(C)c2)cc1 | 14µM* | -19% | / | -18% | -2%[3.69 µM] | -9%
CCN1/C(=C(\O)c2ccccc2)C(=O)c2ccccc2S1(=O)=O | -3% | -3% | 3% | -35% | 40µM* | -5%
CCCCSc1nnc(-c2c[nH]c3ccccc23)n1C | 10% | 1% | 1% | -13% | 0% | -10%
CCOc1ccc(NC(=O)C2CCCN(c3nn4cc(-c5ccc(OC)cc5)nc4s3)C2)cc1 (stereo not drawn) | / | / | -9%[15.4 µM] | / | / | 22%
O=C(Nc1nc(-c2ccc(Cl)cc2Cl)cs1)C1CCCO1 (stereo not drawn) | 0% | -6% | -1% | -7% | 16µM* | -3%
COCCn1c(=NC(=O)CSC(C)=O)sc2cc(F)ccc21 | 0% | -18% | -4% | -6% | -15% | -1%
CCCCCNC(=O)Cc1cc(=O)[nH]c(=O)[nH]1 | -3% | 3% | -5% | 50µM* | 7% | ?
CCOC(=O)c1c(N2C(=O)C=CC2=O)sc(C)c1C | ? | -15% | 25µM* | -49% | 13µM* | -6%
N#CCc1nc(C(c2ccccc2)c2ccccc2)no1 | 12% | ? | 2% | 18µM* | -6% | -6%
Cc1ccc(NC(=O)CN2C(=O)COc3ccc(S(=O)(=O)N4CCCCCC4)cc32)c(C)c1 | / | / | 2% | / | / | -5%
O=C(CSc1nc2ncc(Br)cc2[nH]1)c1cccc([N+](=O)[O-])c1 | 1% | -24% | 9% | 32µM* | 12% | ?
Cc1ccc(C(=O)Nc2nc(C)c(C)s2)o1 | 14µM* | -6% | -24% | -8% | -29% | 1%
COc1ccc(S(=O)(=O)NCCc2cn3cccc(C)c3n2)cc1OC | 4% | 5% | 3% | 10µM* | -4% | ?
O=C(N/N=C/c1cccs1)c1c[nH]c2ccccc12 | -10% | -1% | 2% | -33% | 17% | ?
CN(Cc1cn(C)nc1-c1cccc(Cl)c1)C1CCOCC1 | 2% | -3% | 2% | -10% | -5% | -7%
CCCNC(=O)c1ccc2snnc2c1 | 0% | 7% | -4% | -21% | -5% | -5%
CC#CCC(C)[C@H](O)/C=C/C1[C@H](O)C[C@@H]2C/C(=C\CCCC(=O)O)C[C@H]12 (stereo partly drawn) | / | / | 1% | / | / | /
Cc1cc(C)cc(-n2ccn(CC(=O)c3ccc(F)cc3)c(=O)c2=O)c1 | / | / | 4% | / | / | 23%
